Laboratory results: PubChem BioAssay (NCATS)
Where “and” joins values, the source holds several entries; their conditions need not be identical. Equal values may be shown once. Inconclusive results are not listed. A call without a number means that no potency is given here. Values without a mark were called inactive. Calls of active or inactive are those of the source. The call rests on the fitted dose curve; in most records, active means well fitted cell-killing curve with a large enough effect; inconclusive means small, poorly fitted or top-dose-only effect, or effect the other way; inactive means no such curve, though single readings can be large or run the other way.

Tests used:
[1] = Viability qHTS for spleen associated tyrosine kinase inhibitor (SYKi) naive MV4-11 cells (AID 1963823); further: nearly all actives have a fitted effect of over 40% in size
Procedure, shortened: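 Luminescence from CellTiter-Glo, developed 10 min at room temperature, gave viability of MV4-11 cells never exposed to SYK inhibitor. Cells (500/well) had been incubated with compounds for 72 hr under standard culture conditions.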

[2] = Viability qHTS for spleen associated tyrosine kinase inhibitor (SYKi) drug resistant MV4-11 cells (AID 1963824); further: nearly all actives have a fitted effect of over 35% in size
Procedure, shortened: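 SYK-inhibitor-resistant MV4-11 AML cells were seeded at 500 per well onto compound and cultured 72 hours (37 °C, 5% CO2). CellTiter-Glo was then added, and after 10 min at room temperature, luminescence gave viability.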
Potency means the concentration at half of the fitted maximal effect.

Cc1ncc([N+](=O)[O-])n1CC(O)CN1CCOCC1 (stereo not given)
Potency [1]: inactive
Potency [2]: inactive

O=C(O)c1cccc(C(=O)CCC2OC(n3cnc4c(=O)[nH]cnc43)C(O)C2O)c1 (stereo not given)
Potency [1]: inactive
Potency [2]: inactive

CC1(C(=O)O)CCCC2(C)C3CCC4CC3(CCC12)CC4C(=O)O (stereo not given)
Potency [1]: inactive
Potency [2]: inactive

CC1(CO)CC[C@]2(C(=O)O[C@@H]3O[C@H](CO)[C@@H](O)[C@H](O)[C@H]3O)CC[C@]3(C)C(=CCC4[C@@]5(C)C[C@H](O)[C@H](O[C@@H]6OC[C@@H](O)[C@H](O)[C@H]6O)[C@@](C)(CO)C5CC[C@]43C)C2C1 (stereo not given in full)
viability (% of control) [1]: 88.9% [at 9.25 µM]
viability, % of control [2]: 101% [at 9.25 µM]

C[C@@H](O[C@H]1OCCN(Cc2n[nH]nc2CN(C)C)[C@H]1c1ccc(F)cc1)c1cc(C(F)(F)F)cc(C(F)(F)F)c1
Potency [1]: 10.3 µM (active)
Potency [2]: 6.51 µM (active)

C/C=C/C=C/C=C/C(=O)O[C@@H]1[C@@H](OC)C2=C(C(=O)N(C(CCC(=O)O)C(=O)O)C2)[C@@]2(C)CCCC(C)(C)[C@H]12 (stereo not given in full)
Potency [1]: inactive
Potency [2]: inactive

C=C1CC23CC1CCC2C12OC(=O)C(C)(C(O)C(O)C1O)C2C3C(=O)O (stereo not given)
Potency [1]: inactive
Potency [2]: inactive

CCCc1cc(C)[nH]c(=O)c1CNC(=O)c1cc(-c2ccc(N3CCN(C(C)C)CC3)nc2)cc2c1cnn2C(C)C
Potency [1]: 13 µM (active) and 5.9 µM (active)
Potency [2]: 8.2 µM (active) and 8.33 µM (active)

C[C@@H]1Cc2c([nH]c3ccccc23)[C@@H](c2c(F)cc(/C=C/C(=O)O)cc2F)N1CC(C)(C)F
Potency [1]: 23.5 µM (active)
Potency [2]: 20.9 µM (active)

C=C1C(=O)OC2/C=C(\C)CC/C=C(\C=O)C(OC)C(OC(=O)C(C)CC)C12 (stereo not given)
Potency [1]: 3.21 µM (active)
Potency [2]: 2.02 µM (active)

CC1=CC(=O)C2(OC3OC(C)C(O)C(OC(=O)/C=C/c4ccccc4)C3O)C=COC(OC3OC(CO)C(O)C(O)C3O)C12 (stereo not given)
Potency [1]: inactive
Potency [2]: inactive

O=C(C[C@@H]1C(C(=O)O)=CO[C@@H](O[C@@H]2O[C@H](CO)[C@@H](O)[C@H](O)[C@H]2O)/C1=C\CO)OCCc1ccc(O)cc1
Potency [1]: inactive
Potency [2]: inactive

CCOC(=O)c1cnn(-c2ccc(NC(=O)C(Cl)=C(Cl)Cl)cc2)c1C(F)(F)F
Potency [1]: 0.58 µM (active)
Potency [2]: 0.366 µM (active)

COC1=CC(=O)O/C1=C(/OC)[C@@H]1O[C@H]1c1ccccc1
Potency [1]: 23.1 µM (active)
Potency [2]: 10.3 µM (active)

Nc1cc(C(F)(F)F)ccc1S
Potency [1]: 21.1 µM (active)
Potency [2]: 23.7 µM (active)

CC1=C2C(=O)C=C(CO[C@@H]3O[C@H](CO)[C@@H](O)[C@H](O)[C@H]3O)[C@@H]2[C@H]2OC(=O)[C@H](C)[C@@H]2CC1
Potency [1]: inactive
Potency [2]: inactive

COC(=O)[C@@]1(C)CC[C@]2(C(=O)O[C@@H]3O[C@H](CO)[C@@H](O)[C@H](O)[C@H]3O)CC[C@]3(C)C(=CCC4[C@@]5(C)CC[C@H](O[C@@H]6O[C@H](C(=O)O)[C@@H](O)[C@H](O)[C@H]6O)C(C)(C)C5CC[C@]43C)[C@@H]2C1 (stereo not given in full)
viability (% of control) [1]: 68.6% [at 9.25 µM]
viability, % of control [2]: 81.9% [at 9.25 µM]

O=C(O)c1ccccc1C(=O)Nc1ccc(S(=O)(=O)Nc2nccs2)cc1
Potency [1]: inactive
Potency [2]: inactive

Nc1ncnc2c1c(I)cn2[C@@H]1C[C@H](N)[C@@H](O)[C@H]1O
Potency [1]: 2.91 µM (active)
Potency [2]: 6.51 µM (active)

CN(C)CC(c1ccc(O)cc1)C1(O)CCCCC1 (stereo not given)
Potency [1]: inactive
Potency [2]: inactive

C=C1CCC2C(C)(C(=O)O)CC(O)CC2(C)C1CC/C(C)=C/C(=O)O (stereo not given)
Potency [1]: inactive
Potency [2]: inactive

Nc1nonc1-c1nc2cnccc2n1C1CC1
Potency [1]: 2.06 µM (active)
Potency [2]: 2.31 µM (active)

CC1=CC(=O)CC2C1(O)CCC(C)C21CC(c2ccoc2)OC1=O (stereo not given)
Potency [1]: inactive
Potency [2]: inactive

CC(=O)O[C@@H](C[C@@H]1C=C(C)C(=O)O1)[C@H](C)[C@H]1CCC2[C@@]3(C)CC[C@H](O[C@@H]4O[C@H](CO)[C@@H](O)[C@H](O)[C@H]4O[C@@H]4O[C@@H](C)[C@H](O)[C@@H](O)[C@H]4O)C(C)(C)C3CC[C@@]2(C)[C@@]12COC(=O)C2 (stereo not given in full)
viability (% of control) [1]: 81.6% [at 9.25 µM]
viability, % of control [2]: 89.9% [at 9.25 µM]

CC1=COC(OC2OC(CO)C(O)C(O)C2O)C2C(CO)CC(OC(=O)/C=C/c3ccc(O)cc3)C12 (stereo not given)
Potency [1]: inactive
Potency [2]: inactive

CC1(C)S[C@@H]2[C@H](NC(=O)[C@H](NC(=O)N3CCN(S(C)(=O)=O)C3=O)c3ccccc3)C(=O)N2[C@H]1C(=O)O
Potency [1]: inactive
Potency [2]: inactive

Cc1cc(N2CCN(C(=O)Oc3ccc(-c4ccccc4)cn3)CC2)c2ccccc2n1
Potency [1]: 6.51 µM (active)
Potency [2]: 5.8 µM (active)

CCN=C1N[C@@H]2[C@@H](O)[C@H](O)[C@@H](CO)O[C@@H]2S1
Potency [1]: inactive
Potency [2]: inactive

C[C@@H]1O[C@@H](O[C@H]2[C@H](O)[C@@H](O[C@@H]3O[C@H](CO)[C@@H](O)[C@H](O[C@@H]4O[C@H](CO)[C@@H](O)[C@H](O)[C@H]4O)[C@H]3O)[C@H](O[C@H]3CC[C@@]4(C)C(=CC[C@@H]5C4CC[C@@]4(C)C5C[C@@H]5OC6(CC[C@@](C)(CO[C@@H]7O[C@H](CO)[C@@H](O)[C@H](O)[C@H]7O)O6)[C@@H](C)[C@@H]54)C3)O[C@@H]2CO)[C@H](O)[C@H](O)[C@H]1OC1OC(CO)C(O)C(O)C1O (stereo not given in full)
viability (% of control) [1]: 77.4% [at 9.25 µM]
viability, % of control [2]: 109% [at 9.25 µM]

CC(=O)NC1CC(=O)C23C(=O)NC(Cc4c[nH]c5ccccc45)C2C(C)=C(C)C(O)C3/C=C/CC(C)/C=C(/C)C(O)C1O (stereo not given)
Potency [1]: inactive
Potency [2]: inactive

CC1(C)CC[C@]2(C(=O)O[C@@H]3O[C@H](CO)[C@@H](O)[C@H](O)[C@H]3O)CC[C@]3(C)C(=CCC4[C@@]5(C)CC[C@H](O[C@@H]6O[C@H](C(=O)O)[C@@H](O)[C@H](O)[C@H]6O)[C@@](C)(CO)C5CC[C@]43C)C2C1 (stereo not given in full)
viability (% of control) [1]: 98% [at 9.25 µM]
viability, % of control [2]: 100% [at 9.25 µM]

C=CC(C)(O)CO[C@@H]1O[C@H](CO)[C@@H](O)[C@H](O)[C@H]1O (stereo not given in full)
Potency [1]: inactive
Potency [2]: inactive

C=CC(C)(O)CC/C=C(\C)C(=O)OC1CC2(C(=O)O)CCC3(C)C(=CCC4C5(C)CCC(OC6OC(COC7OCC(O)C(O)C7O)C(O)C(OC7OCC(O)C(O)C7O)C6OC6OC(CO)C(O)C(O)C6OC6OCC(O)C(O)C6O)C(C)(C)C5CCC43C)C2CC1(C)C (stereo not given)
viability (% of control) [1]: 73.5% [at 9.25 µM]
viability, % of control [2]: 68% [at 9.25 µM]

C[C@H](CCC(=O)O)[C@H]1CC[C@H]2[C@@H]3C[C@H](O)[C@@H]4C[C@H](O)CC[C@]4(C)[C@H]3CC[C@]12C
Potency [1]: inactive
Potency [2]: inactive

O=C(/C=C/c1ccc(O)cc1)N[C@@H](Cc1ccc(O)cc1)C(=O)O
Potency [1]: inactive
Potency [2]: inactive

COC(=O)c1ccccc1O[C@@H]1O[C@H](CO[C@@H]2OC[C@@H](O)[C@H](O)[C@H]2O)[C@@H](O)[C@H](O)[C@H]1O
Potency [1]: inactive
Potency [2]: inactive

COc1cc(OC)c(C(=O)/C=C/c2ccccc2)c2c1C=CC(C)(C)O2
Potency [1]: 10.3 µM (active)
Potency [2]: 5.17 µM (active)

O=C(/C=C/c1ccc(O)cc1)OC[C@H]1O[C@H](O[C@@]2(CO)O[C@@H](CO)[C@H](O)[C@H]2O)[C@H](O)[C@@H](O)[C@@H]1O
Potency [1]: inactive
Potency [2]: inactive

COc1cc(OC)cc(-c2ccc3c(-c4ccc(F)cc4)[nH]nc3n2)c1
Potency [1]: inactive
Potency [2]: inactive

Nc1nc(COC(=O)c2ccc([N+](=O)[O-])cc2)nc(Nc2ccccc2)n1
Potency [1]: inactive
Potency [2]: inactive

CC1CCC2(C(=O)O)CCC3(C)C(=CCC4C5(C)CCC(OC(=O)/C=C/c6ccccc6)C(C)(C)C5CCC43C)C2C1C (stereo not given)
Potency [1]: inactive
Potency [2]: inactive

COC1=CC(=O)O[C@@H](/C=C/c2ccccc2)[C@@H]1O
Potency [1]: inactive
Potency [2]: inactive

C#CCN(Cc1cc2c(=O)[nH]c(C)nc2cc1Br)c1ccc(C(=O)NCc2cccnc2)cc1
Potency [1]: inactive
Potency [2]: inactive

CO[C@H]1O[C@@H]2O[C@]3(C)CC[C@H]4[C@H](C)CC[C@@H]([C@H]1C)[C@@]24OO3
Potency [1]: 1.84 µM (active)
Potency [2]: 2.91 µM (active)

CC(=O)NC1=NN(C(C)=O)C(C)(c2ccccc2)S1 (stereo not given)
Potency [1]: 1.84 µM (active)
Potency [2]: 2.59 µM (active)

CC1=CC(=O)CC(C)(C)C1/C=C/C(C)O[C@@H]1O[C@H](CO)[C@@H](O)[C@H](O)[C@H]1O[C@@H]1OC[C@](O)(CO)[C@H]1O (stereo not given in full)
Potency [1]: inactive
Potency [2]: inactive

CC1CCC2C(C)(C)C(O)CCC2(C)C12Cc1c(O)cc3c(c1O2)CN=C3N (stereo not given)
Potency [1]: inactive
Potency [2]: inactive

CC(=O)C=C=C1C(C)(C)CC(O)CC1(C)O[C@@H]1O[C@H](CO[C@H]2OC[C@](O)(CO)[C@H]2O)[C@@H](O)[C@H](O)[C@H]1O (stereo not given in full)
Potency [1]: inactive
Potency [2]: inactive

C=C[C@]1(C)C=C2CCC3C(C)(CCC[C@@]3(C)C(=O)O)C2CC1 (stereo not given in full)
Potency [1]: inactive
Potency [2]: inactive

CN(Cc1ccc(C(C)(C)C)cc1)Cc1cccc2ccccc12
Potency [1]: inactive
Potency [2]: inactive

COc1cc2ncnc(Nc3ccc(O)cc3)c2cc1OC
Potency [1]: 3.26 µM (active)
Potency [2]: 7.31 µM (active)

C=C[C@H](/C=C\c1ccc(O)cc1)c1ccc(O)cc1
Potency [1]: 18.4 µM (active)
Potency [2]: 18.4 µM (active)

COC(=O)C1(O)C(OC(C)=O)CCC2C3(CC(c4ccoc4)OC3=O)C(C)=CCC21C(=O)OC (stereo not given)
Potency [1]: inactive
Potency [2]: inactive

CCN(CC)Cc1cccc(/C=C/c2nc3ccc(F)cc3c(=O)n2-c2ccccc2Cl)n1
Potency [1]: 11.6 µM (active)
Potency [2]: 9.2 µM (active)

C[C@@H]1CC[C@]2(C(=O)O)CC[C@]3(C(=O)O)C(=CCC4[C@@]5(C)CC[C@H](O[C@@H]6O[C@@H](C)[C@H](O[C@@H]7O[C@H](CO)[C@@H](O)[C@H](O)[C@H]7O)[C@@H](O)[C@H]6O)C(C)(C)C5CC[C@]43C)C2[C@H]1C (stereo not given in full)
Potency [1]: inactive
Potency [2]: inactive
